Results filed as inconclusive are left out. Activity calls are given as the source filed them. Unless noted, calls come from the whole dose curve; as a rule, active = well fitted curve in the direction sought with a large enough effect in the repeat runs; inconclusive = weak or mixed curves; inactive = no such curve, though single readings can be large; an effect the other way counts as inactive or inconclusive.
Assays:
[1] = qHTS assay to identify small molecule antagonists of the androgen receptor (AR) signaling pathway using the MDA cell line in the presence of 0.5 nM R1881 - cell viability counter screen (AID 1259242); note: nearly all actives have a fitted effect of over 45% in size
In short: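 Viability of MDA-kb2 cells was multiplexed with the luciferase AR readout; after 16 hr with compounds and R1881 at 0.5 nM final, CellTiter-Fluor fluorescence was recorded.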

[2] = target: Androgen receptor (Homo sapiens) (UniProt P10275); test: qHTS assay to identify small molecule antagonists of the androgen receptor (AR) signaling pathway using the MDA cell line in the presence of 0.5 nM R1881 (AID 1259243); note: nearly all actives have a fitted effect of over 50% in size; note: potency is the fitted concentration of half-maximal effect
Androgen receptor (Homo sapiens), sequence (P10275 whole entry, looked up): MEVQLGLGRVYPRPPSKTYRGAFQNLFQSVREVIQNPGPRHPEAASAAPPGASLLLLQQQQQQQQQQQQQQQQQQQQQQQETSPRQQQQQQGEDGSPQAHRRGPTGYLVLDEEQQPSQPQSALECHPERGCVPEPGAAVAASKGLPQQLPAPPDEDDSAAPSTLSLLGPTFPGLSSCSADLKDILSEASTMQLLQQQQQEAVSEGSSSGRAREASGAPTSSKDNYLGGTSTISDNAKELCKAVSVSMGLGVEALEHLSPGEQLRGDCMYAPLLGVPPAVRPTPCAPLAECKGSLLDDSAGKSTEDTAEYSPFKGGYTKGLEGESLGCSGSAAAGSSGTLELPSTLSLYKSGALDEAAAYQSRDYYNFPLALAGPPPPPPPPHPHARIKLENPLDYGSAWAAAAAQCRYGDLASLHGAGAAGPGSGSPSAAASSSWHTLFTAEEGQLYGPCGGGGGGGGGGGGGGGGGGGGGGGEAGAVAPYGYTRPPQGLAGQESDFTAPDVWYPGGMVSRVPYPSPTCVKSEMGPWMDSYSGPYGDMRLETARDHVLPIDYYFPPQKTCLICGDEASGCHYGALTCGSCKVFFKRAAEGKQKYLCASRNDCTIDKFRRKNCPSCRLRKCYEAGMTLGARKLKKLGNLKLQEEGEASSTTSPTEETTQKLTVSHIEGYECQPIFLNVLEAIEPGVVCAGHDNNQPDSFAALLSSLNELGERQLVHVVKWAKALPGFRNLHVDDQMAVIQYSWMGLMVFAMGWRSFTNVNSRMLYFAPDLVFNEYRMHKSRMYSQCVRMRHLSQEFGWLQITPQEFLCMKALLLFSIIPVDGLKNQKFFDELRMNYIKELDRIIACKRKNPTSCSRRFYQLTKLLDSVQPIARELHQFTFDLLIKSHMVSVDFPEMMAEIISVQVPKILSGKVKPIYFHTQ
In short: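 Reporter cells cultured without CO2 receive test chemicals, then 0.5 nM R1881 final; after 16 hr at 37C, ONE-Glo is added and light output recorded.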

[3] = target: Estrogen receptor (Homo sapiens) (UniProt P03372); test: qHTS assay to identify small molecule antagonists of the estrogen receptor alpha (ER-alpha) signaling pathway using the BG1 cell line in the presence of 0.1 nM 17-beta-estradiol (AID 1259244); note: nearly all actives have a fitted effect of over 50% in size
Estrogen receptor (Homo sapiens), sequence (P03372 whole entry, looked up): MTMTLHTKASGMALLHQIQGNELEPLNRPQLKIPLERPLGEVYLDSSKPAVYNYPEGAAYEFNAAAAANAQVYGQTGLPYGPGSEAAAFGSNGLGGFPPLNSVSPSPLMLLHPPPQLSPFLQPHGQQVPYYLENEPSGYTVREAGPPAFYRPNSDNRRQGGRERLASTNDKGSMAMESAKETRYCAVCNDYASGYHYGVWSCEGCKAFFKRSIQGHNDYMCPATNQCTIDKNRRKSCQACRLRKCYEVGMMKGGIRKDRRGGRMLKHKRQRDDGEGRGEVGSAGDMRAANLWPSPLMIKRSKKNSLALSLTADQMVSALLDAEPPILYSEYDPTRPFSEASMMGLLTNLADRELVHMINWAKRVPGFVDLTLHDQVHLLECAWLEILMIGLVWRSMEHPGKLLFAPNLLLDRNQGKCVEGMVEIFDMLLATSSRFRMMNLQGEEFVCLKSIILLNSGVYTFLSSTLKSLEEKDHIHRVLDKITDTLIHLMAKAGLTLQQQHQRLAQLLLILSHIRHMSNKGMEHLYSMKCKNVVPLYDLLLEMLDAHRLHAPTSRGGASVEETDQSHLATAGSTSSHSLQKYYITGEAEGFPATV
In short: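 Estradiol at 0.1 nM (final) stimulates the endogenous ER-alpha of VM7Luc4E2 cells carrying an ERE-driven luciferase; compounds are co-incubated 22 h at 37C and luciferase output quantified by luminescence.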

[4] = qHTS assay to identify small molecule HDAC inhibitors (AID 1259364);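 note: wild-type HCT-116 cells with endogenous class I/II HDAC activity; top concentration of the series differs between compounds; nearly all actives have a fitted effect of over 45% in size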
In short: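 Read-out: luminescence of HDAC-Glo I/II reagent, 30 min RT, reflecting class I/II deacetylase activity in whole HCT-116 cells pre-exposed 2 h to DMSO-dissolved compounds.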

[5] = qHTS assay to identify small molecule HDAC inhibitors - cell viability counter screen (AID 1259365); note: series mostly up to about 92 µM; nearly all actives have a fitted effect of over 50% in size
In short: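 After overnight seeding at 1,500 cells per well, wild-type HCT-116 cultures took up compounds in DMSO for 2hr at 37 C. Viable cell content came from luminescence with CellTiter-Glo.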

[6] = qHTS assay to identify small molecule agonists of the sonic hedgehog signaling (Shh) pathway - cell viability counter screen (AID 1259366); note: nearly all actives have a fitted effect of over 50% in size
In short: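 Same-well cytotoxicity read. Gli1-Luc reporter 3T3 cells; compounds 24hr, 37C/5% CO2; CellTiter-Fluor fluorescence.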

[7] = qHTS assay to identify small molecule antagonists of the sonic hedgehog signaling (Shh) pathway - cell viability counter screen (AID 1259367); note: nearly all actives have a fitted effect of over 55% in size
In short: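 After a 4 hr settling period, 3T3 Gli1-Luc cells were treated with DMSO-dissolved chemicals and conditioned medium, kept 24 hr at 37C in 5% CO2, and assayed for viability by CellTiter-Fluor fluorescence following 1 hr reagent incubation.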

[8] = qHTS assay to identify small molecule antagonists of the sonic hedgehog signaling (Shh) pathway (AID 1259369; calls by dose curve; note: nearly all actives have a fitted effect of over 45% in size; note: potency is the fitted concentration of half-maximal effect)
In short: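 For antagonist detection, the reporter line received test compounds together with conditioned medium, incubated 24hr at 37 C, 5% CO2, then luminescence was recorded following 30min room-temperature luciferase reagent incubation.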

[9] = target: Estrogen receptor beta (Homo sapiens) (UniProt Q92731); test: qHTS assay to identify small molecule agonists of the estrogen receptor beta (ER-beta) signaling pathway (AID 1259377; active = well fitted activation curve with a large enough effect in the signal ratio in the repeat runs, not every such curve was filed as active; the % refers to the signal ratio)
Estrogen receptor beta (Homo sapiens), sequence (Q92731 whole entry, looked up): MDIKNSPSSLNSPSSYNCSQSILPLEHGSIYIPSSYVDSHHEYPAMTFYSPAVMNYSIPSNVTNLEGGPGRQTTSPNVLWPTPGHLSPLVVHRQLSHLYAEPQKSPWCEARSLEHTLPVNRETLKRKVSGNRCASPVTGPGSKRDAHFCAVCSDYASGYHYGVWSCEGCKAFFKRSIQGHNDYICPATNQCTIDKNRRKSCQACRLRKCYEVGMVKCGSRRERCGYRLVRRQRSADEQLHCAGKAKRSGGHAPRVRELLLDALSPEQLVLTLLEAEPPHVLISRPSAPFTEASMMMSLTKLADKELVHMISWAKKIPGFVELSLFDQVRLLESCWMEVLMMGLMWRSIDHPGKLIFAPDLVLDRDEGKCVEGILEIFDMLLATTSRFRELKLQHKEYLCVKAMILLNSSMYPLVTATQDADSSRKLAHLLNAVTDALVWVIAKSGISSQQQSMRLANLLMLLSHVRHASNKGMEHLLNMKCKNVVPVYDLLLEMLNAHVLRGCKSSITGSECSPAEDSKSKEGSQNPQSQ
In short: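 Read-out: beta-lactamase FRET fluorescence. Cell line: ER-beta-UAS-bla HEK293T in 2% charcoal-stripped FBS. Exposure: 16 hr at 37C. Substrate step: 2 h at room temperature.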

[10] = target: Estrogen receptor beta (Homo sapiens) (UniProt Q92731); test: qHTS assay to identify small molecule antagonists of the estrogen receptor beta (ER-beta) signaling pathway (AID 1259378; active = well fitted inhibition curve with a large enough effect in the signal ratio in the repeat runs, not every such curve was filed as active; the % refers to the signal ratio)
In short: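 ER-beta-UAS-bla HEK293T (GripTite) cells in 2% charcoal-stripped FBS medium were preincubated 6 hr at 37C, dosed with compound, then stimulated with 1 nM E2 (final) for 16 hr; beta-lactamase reporter read by B/G FRET fluorescence after 2 hr substrate loading.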

[11] = qHTS assay to identify small molecule agonists of the androgen receptor (AR) signaling pathway in the presence of an antagonist - cell viability counter screen (AID 1259379);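 note: MDA-kb2 human breast cancer cells carrying an MMTV luciferase reporter; series mostly up to about 92 µM; nearly all actives have a fitted effect of over 25% in size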
In short: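 Seed MDA-kb2 at 3,000 cells/well; incubate 5 hr, 37C, 0% CO2. Add nilutamide to 3.0uM final, then pin compounds at 15 concentrations. Incubate 16 hr. Add CellTiter-Fluor at 15 hr, read fluorescence after 1 hr.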

[12] = qHTS assay to identify small molecule agonists of the estrogen receptor beta (ER-beta) signaling pathway - cell viability counter screen (AID 1259380); note: nearly all actives have a fitted effect of over 30% in size; note: potency is the fitted concentration of half-maximal effect
In short: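 CellTiter-Glo read, 30 min RT, same wells as bla assay; cells ER-beta-UAS-bla HEK293T; 16 hr compound, 37C; medium 2% charcoal-stripped FBS.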

[13] = target: Androgen receptor (Homo sapiens) (UniProt P10275); test: qHTS assay to identify small molecule agonists of the androgen receptor (AR) signaling pathway in the presence of an antagonist (AID 1259381; calls by dose curve; note: nearly all actives have a fitted effect of over 15% in size)
In short: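 Test compounds at 15 concentrations were incubated for 16hr with MDA-kb2 reporter cells in presence of 3.0uM nilutamide (final). Signal: ONE-Glo luciferase luminescence.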

[14] = qHTS assay to identify small molecule antagonists of the estrogen receptor beta (ER-beta) signaling pathway - cell viability counter screen (AID 1259382); note: series mostly up to about 92 µM; nearly all actives have a fitted effect of over 55% in size
In short: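 In this multiplexed counter screen, cells were seeded at 2,000 per well in medium with 2% charcoal-stripped FBS and incubated 6 hr before compound and 1nM final E2 were added. Sixteen hours later, ATP-based luminescence reported viability.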

[15] = target: Estrogen receptor (Homo sapiens) (UniProt P03372); test: qHTS assay to identify small molecule agonists of the estrogen receptor alpha (ER-alpha) signaling pathway in the presence of an antagonist (AID 1259383; calls by dose curve; note: top concentration of the series differs between compounds; nearly all actives have a fitted effect of over 15% in size)
In short: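 Stably transfected VM7Luc4E2 reporter cells, kept 5 days in charcoal-stripped serum, received ICI-182,780 at 10.0nM final before compound addition. Following 22hr incubation at 37C and 5% CO2, luciferase signal was read by luminescence.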

[16] = qHTS assay to identify small molecule agonists or antagonists of the thyroid stimulating hormone receptor (TSHR) signaling pathway - wild type cell line counter screen (AID 1259384; calls by dose curve)
In short: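 Wild-type HEK293 cells were plated 18 h at 37 C/5% CO2, pin-dosed with compound plus Ro20-1724 medium, held 30 min at room temperature, then given cAMP-d2 and anti-cAMP-cryptate; fluorescence was read after 1 h. Fifteen concentrations, triplicate.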

[17] = target: Thyrotropin receptor (Homo sapiens) (UniProt P16473); test: qHTS assay to identify small molecule antagonists of the thyroid stimulating hormone receptor (TSHR) signaling pathway (AID 1259385; calls by dose curve; note: nearly all actives have a fitted effect of over 20% in size)
Thyrotropin receptor (Homo sapiens), sequence (P16473 whole entry, looked up): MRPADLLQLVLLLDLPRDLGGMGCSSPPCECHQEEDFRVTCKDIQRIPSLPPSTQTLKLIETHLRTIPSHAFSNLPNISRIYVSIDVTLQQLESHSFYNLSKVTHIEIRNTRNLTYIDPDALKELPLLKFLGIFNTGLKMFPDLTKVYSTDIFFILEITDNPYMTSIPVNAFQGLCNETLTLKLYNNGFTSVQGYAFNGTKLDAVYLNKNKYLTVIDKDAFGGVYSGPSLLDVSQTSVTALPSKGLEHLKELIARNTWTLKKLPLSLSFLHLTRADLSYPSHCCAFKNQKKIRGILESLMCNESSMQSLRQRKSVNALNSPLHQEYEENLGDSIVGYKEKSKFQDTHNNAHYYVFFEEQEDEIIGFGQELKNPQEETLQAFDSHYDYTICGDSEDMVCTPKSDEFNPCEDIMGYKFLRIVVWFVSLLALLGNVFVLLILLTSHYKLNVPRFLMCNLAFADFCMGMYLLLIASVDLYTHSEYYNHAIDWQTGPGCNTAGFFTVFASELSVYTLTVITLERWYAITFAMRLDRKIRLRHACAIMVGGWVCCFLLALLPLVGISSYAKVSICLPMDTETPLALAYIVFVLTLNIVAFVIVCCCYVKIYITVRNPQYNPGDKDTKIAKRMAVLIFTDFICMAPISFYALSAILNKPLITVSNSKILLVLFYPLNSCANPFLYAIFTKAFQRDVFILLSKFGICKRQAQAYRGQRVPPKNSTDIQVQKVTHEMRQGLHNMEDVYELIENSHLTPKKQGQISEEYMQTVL
In short: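 TSHR-HEK293 cells were plated and held 18 h at 37C/5% CO2, then given compound plus Ro20-1724 and stimulated with TSH at 1.5 ng/mL final. After 30 min at room temperature, cAMP was detected with cAMP-d2/anti-cAMP-cryptate (1 h) by fluorescence.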

[18] = qHTS assay to identify small molecule agonists of the estrogen receptor alpha (ER-alpha) signaling pathway in the presence of an antagonist - cell viability counter screen (AID 1259386);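 note: series mostly up to about 92 µM; cells exposed to compounds for 22 h at 37 °C before the viability read; nearly all actives have a fitted effect of over 30% in size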
In short: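 Viability counter screen using VM7Luc4E2 (full-length ER-alpha, four ERE-luciferase). The cells were treated with compounds alongside ICI-182,780 10.0nM for 22hr, and live-cell protease fluorescence was quantified with CellTiter-Fluor.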

[19] = qHTS assay to identify small molecule phospholipidosis (PLD) inducers (AID 1259344; active = well fitted curve in the direction sought with a large enough effect; an effect the other way counts as inactive or inconclusive)
In short: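 HepG2 cells grown on collagen I take up LipidTOX Red while exposed to compound for 24 h; after fixation they are imaged at 20x and pit metrics are extracted.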

[20] = qHTS assay to identify small molecule agonists of the sonic hedgehog signaling (Shh) pathway (AID 1259368; calls by dose curve;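 note: NIH/3T3-derived 3T3Gli1-Luc cells carrying a stable Gli1-driven firefly luciferase reporter; series mostly up to about 92 µM; nearly all actives have a fitted effect of over 15% in size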)
In short: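 A Gli1 transcriptional response element controlled firefly luciferase in 3T3Gli1-Luc cells. Compounds and a positive control were added 4 hr after plating, and cells were incubated a further 24 hr at 37 C before luminescence detection.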
% is set by controls: 0 for no effect and ±100 for the full control effect.

CCOC(=O)C(O)c1ccccc1 (stereo unspecified)
inactive: Potency [1] | Potency [2] | Potency [3] | Potency [4] | Potency [5] | Potency [6] | Potency [7] | Potency [8] | Potency [9] | Potency [10] | Potency [11] | Potency [12] | Potency [13] | Potency [14] | Potency [15] | Potency [16] | Potency [17] | Potency [18]

O=C1OC(CN2CCOCC2)CN1/N=C/c1ccc([N+](=O)[O-])o1 (stereo unspecified)
active: Potency [2] 26.6 µM
inactive: Potency [1] | Potency [3] | Potency [19] | Potency [4] | Potency [6] | Potency [7] | outcome [20] | Potency [9] | Potency [10] | Potency [12] | Potency [13] | Potency [14] | Potency [15] | Potency [16] | Potency [17]

NS(=O)(=O)c1ccc(N2CCCCS2(=O)=O)cc1
inactive: Potency [1] | Potency [2] | Potency [4] | Potency [5] | Potency [6] | Potency [7] | outcome [20] | Potency [8] | Potency [11] | Potency [12] | Potency [13] | Potency [14] | Potency [15] | Potency [16] | Potency [17] | Potency [18]

CCO[C@H](Cc1ccc(OCCc2ccc(OS(C)(=O)=O)cc2)cc1)C(=O)O
inactive: Potency [1] | Potency [2] | Potency [19] | Potency [4] | Potency [6] | Potency [7] | outcome [20] | Potency [8] | Potency [9] | Potency [10] | Potency [11] | Potency [12] | Potency [13] | Potency [14] | Potency [15] | Potency [18]

O=C(O)CNCC(=O)O
inactive: viability change, negative = cytotoxic [1] -0.633% [at 8.39 µM] | activity, negative = inhibition [2] -3.67% [at 8.39 µM] | activity change, negative = inhibition [3] -6.61% [at 8.39 µM] | activity change, negative = inhibition [4] 10.7% [at 8.39 µM] | viability change, negative = cytotoxic [6] 1.7% [at 8.39 µM] | viability change, negative = cytotoxic [7] 3.32% [at 8.39 µM] | activity change [20] 0.375% [at 8.39 µM] | activity change, negative = inhibition [8] 8.21% [at 8.39 µM] | activation [9] 0.711% [at 8.39 µM] | activity, negative = inhibition [10] 5.13% [at 8.39 µM] | activity change, negative = cytotoxicity [11] -0.627% [at 8.39 µM] | activity change, negative = cytotoxicity [12] 12.4% [at 8.39 µM] | activation [13] 3.52% [at 8.39 µM] | activity change, negative = cytotoxicity [14] -2.7% [at 8.39 µM] | activation [15] -1.55% [at 8.39 µM] | cAMP activity change [16] 0.505% [at 8.39 µM, stronger effect = higher value] | activity change, negative = inhibition [17] -1.17% [at 8.39 µM] | activity change, negative = cytotoxicity [18] -4.75% [at 8.39 µM]

CC(=O)NO
inactive: Potency [1] | Potency [2] | Potency [19] | Potency [4] | Potency [5] | Potency [6] | Potency [7] | outcome [20] | Potency [8] | Potency [9] | Potency [11] | Potency [12] | Potency [14] | Potency [16] | Potency [17] | Potency [18]

O=S(c1cc(Cl)cc(Cl)c1O)c1cc(Cl)cc(Cl)c1O
inactive: Potency [1] | Potency [2] | Potency [3] | Potency [19] | Potency [4] | Potency [5] | Potency [7] | outcome [20] | Potency [11] | Potency [13] | Potency [15] | Potency [16] | Potency [17] | Potency [18]
active: Potency [8] 21.1 µM | Potency [12] 29.8 µM

From PubChem BioAssay (Tox21)
